# According to PubChem BioAssay:
# Active and inactive are the calls of the source.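 How the source made its calls, unless noted: active means NADPH fluorescence slope more negative than the mean of all samples by about 3 SD, 99.7% confidence; inactive means the rest.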
# Columns and labels:
# [1] = inhibitors of TNFa-induced NFkB p65 translocation, primary screen, imaging, HUVEC, MLSMR starter and 10KST1 sets (AID 438;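 active means inhibition above 20% together with a positive visual image hit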;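 further: compound added about 3h40 before a 20 min TNFalpha stimulation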;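 on inhibition: signal is the nuclear over cytoplasmic p65 intensity ratio per well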); conditions: HUVEC TNFa-induced p65 nuclear translocation; cell count: measured here: nuclei count (cytotoxicity indicator), at 2.08 µM; inhibition: at 2 µM, stronger effect = higher value, 0% TNFa-plus-vehicle, 100% no-TNFa wells
# [2] = inhibitors of mutant huntingtin aggregation, primary screen, imaging, exon1htt(103Q)mCFP cells, high-content imaging (AID 483;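 active means visual image review flags a hit and inhibition of aggregation exceeds 20%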;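 further: compound exposure lasted 3 days before fixation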;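 on nuclei count: percent of the per-plate median nuclei count of sample wells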); conditions: exon1htt(103Q)mCFP cell line, aggregate imaging, at 2 µM; inhibition of aggregation: stronger effect = higher value; nuclei count: measured here: cell count, toxicity
# [3] = inhibitors of E-selectin induction by TNFa, primary screen, imaging, HUVEC, immunofluorescence, MLSMR starter and 10KST1 sets (AID 487;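 active means visually confirmed hit in the image check and inhibition above 20%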;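 on inhibition: signal is fraction of cell area covered by stained E-selectin grains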;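 on nuclei count: 100% = median nuclei count of all wells on the same plate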); conditions: HUVEC TNFalpha-induced E-selectin immunofluorescence imaging, at 2 µM; inhibition: stronger effect = higher value; nuclei count: measured here: cell number, toxicity
# [4] = target: Voltage-gated potassium channel subunit beta-2 (Rattus norvegicus) (UniProt P62483); assay: KvBeta enzyme negative modulators, primary screen, biochemical, NADPH fluorescence (AID 622;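 active means fluorescence slope higher than the sample average by over 3 SD, cut at about -0.22 in these data, passing the limit was not always enough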;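 further: slope of raw intensity against log time taken from 70 to 1610 s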); conditions: recombinant KvBeta, 4-cyanobenzaldehyde reduction, at 10 µM, stronger effect = higher value
# [5] = target: Voltage-gated potassium channel subunit beta-2 (Rattus norvegicus) (UniProt P62483); assay: KvBeta positive modulators, primary screen, biochemical, NADPH fluorescence (AID 623); conditions: Recombinant KvBeta, NADPH fluorescence decrease slope, 10 min; at 10 µM; stronger effect = lower value;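 further: fluorescence intensity change per second fitted from 20 to 320 s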
# [6] = target: Alpha-2C adrenergic receptor (Homo sapiens) (UniProt P18825); assay: modulators of alpha2C/GIRK thallium flux, primary screen, cell-based, HEK293 alpha2C/GIRK1/2 (AID 624;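 active means fluorescence slope after compound addition differing from the mean of all screened samples at 99.7% confidence, in either direction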;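 further: slope of fluorescence ratio to pre-addition baseline per second over 15 to 24 s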); conditions: thallium flux BTC fluorescence, at 10 µM, actives lie on both sides
# [7] = inhibitors of Sendai virus-induced IRF3 signaling, primary screen, TLR/RLR signaling modifier project, cell-based, Sendai virus stimulus, luciferase, 10K MLSCN set (AID 602276;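 active means inhibition at or above 50% at 10 µM; inactive means inhibition below 50%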;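 further: firefly luciferase from ISG56 promoter only with Renilla not read in this screen; 0% = Sendai virus plus DMSO and 100% = medium plus DMSO without virus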); conditions: HEK293 RL24 IRF3 luciferase reporter, at 10 µM, stronger effect = higher value
# [8] = inhibitors of poly I:C-induced TLR3 signaling, primary screen, cell-based, poly I:C stimulus, luciferase, 10K MLSCN set (AID 602277;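 active means inhibition of the reporter signal at or above 50%; inactive means inhibition below 50%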); conditions: HEK293-TLR3 RL24 IRF3 luciferase reporter, at 10 µM, stronger effect = higher value
# Chain of Alpha-2C adrenergic receptor (Homo sapiens) (P18825 whole entry, looked up): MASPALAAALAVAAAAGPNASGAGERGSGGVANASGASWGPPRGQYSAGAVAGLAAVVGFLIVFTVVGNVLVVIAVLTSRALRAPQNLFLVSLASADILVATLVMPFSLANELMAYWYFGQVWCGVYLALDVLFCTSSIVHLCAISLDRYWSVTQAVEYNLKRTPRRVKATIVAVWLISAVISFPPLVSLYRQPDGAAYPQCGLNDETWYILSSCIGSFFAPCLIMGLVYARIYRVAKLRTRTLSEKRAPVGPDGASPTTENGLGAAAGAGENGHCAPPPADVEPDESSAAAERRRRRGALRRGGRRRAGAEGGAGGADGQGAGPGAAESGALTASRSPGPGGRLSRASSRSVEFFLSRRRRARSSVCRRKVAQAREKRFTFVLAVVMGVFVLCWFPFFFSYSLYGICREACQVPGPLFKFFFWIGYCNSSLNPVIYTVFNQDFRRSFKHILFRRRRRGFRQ
# Chain of Voltage-gated potassium channel subunit beta-2 (Rattus norvegicus) (P62483 whole entry, looked up): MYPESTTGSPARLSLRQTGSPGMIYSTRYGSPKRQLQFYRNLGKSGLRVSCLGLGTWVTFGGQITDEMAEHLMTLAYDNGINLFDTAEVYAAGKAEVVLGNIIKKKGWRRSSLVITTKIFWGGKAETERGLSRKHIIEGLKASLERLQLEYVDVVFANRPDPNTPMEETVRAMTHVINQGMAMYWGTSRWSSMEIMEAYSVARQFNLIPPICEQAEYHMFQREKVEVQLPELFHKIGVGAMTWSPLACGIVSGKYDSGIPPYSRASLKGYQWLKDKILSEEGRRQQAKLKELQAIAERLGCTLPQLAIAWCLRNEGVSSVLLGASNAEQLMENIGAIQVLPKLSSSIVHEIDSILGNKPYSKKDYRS
structure (smiles),measurement,setting,value
CCCCOc1ccc(N(CC(=O)NC2CCCC2)C(=O)CCC(=O)Nc2ccccn2)cc1,cell count,[1],582
same,inhibition,[1],-1.5% (inactive)
same,inhibition of aggregation,[2],-1.9% (inactive)
same,nuclei count,[2],94%
same,inhibition,[3],-7.6% (inactive)
same,nuclei count,[3],101%
same,fluorescence slope,[4],-0.416 (inactive)
same,NADPH fluorescence slope,[5],1.8e-06 (inactive)
same,slope,[6],0.00642 (inactive)
same,inhibition,[7],15.8% (inactive)
same,inhibition,[8],28.8% (inactive)
Cc1cc(NC(=O)CSc2nc(CCC3CCCC3)nc3ccccc23)no1,cell count,[1],400
same,inhibition,[1],3.5% (inactive)
same,inhibition of aggregation,[2],-13.6% (inactive)
same,nuclei count,[2],113%
same,inhibition,[3],-41% (inactive)
same,nuclei count,[3],90%
same,fluorescence slope,[4],-0.449 (inactive)
same,NADPH fluorescence slope,[5],4e-06 (inactive)
same,slope,[6],0.00867 (inactive)
same,inhibition,[7],8.39% (inactive)
same,inhibition,[8],27.2% (inactive)
CCCC(CCC)C(=O)NCCN1CCOCC1,cell count,[1],412
same,inhibition,[1],-2% (inactive)
same,inhibition of aggregation,[2],6.3% (inactive)
same,nuclei count,[2],97%
same,inhibition,[3],-22.1% (inactive)
same,nuclei count,[3],90.6%
same,fluorescence slope,[4],-0.494 (inactive)
same,NADPH fluorescence slope,[5],-3.5e-05 (inactive)
same,slope,[6],0.0054 (inactive)
same,inhibition,[7],11% (inactive)
same,inhibition,[8],28.6% (inactive)
O=C(O)CN1C(=O)C2(OCCCO2)c2ccccc21,cell count,[1],542
same,inhibition,[1],-5.7% (inactive)
same,inhibition of aggregation,[2],-4.1% (inactive)
same,nuclei count,[2],96.1%
same,inhibition,[3],-0.7% (inactive)
same,nuclei count,[3],124%
same,fluorescence slope,[4],-0.538 (inactive)
same,NADPH fluorescence slope,[5],6.1e-05 (inactive)
same,slope,[6],0.0059 (inactive)
same,inhibition,[7],17% (inactive)
same,inhibition,[8],18.6% (inactive)
Cc1ccc(S(=O)(=O)N2C(=O)CCC2C(=O)Nc2ccc3c(c2)OCCO3)cc1 (stereo not drawn),cell count,[1],430
same,inhibition,[1],3.8% (inactive)
same,inhibition of aggregation,[2],-9.4% (inactive)
same,nuclei count,[2],101%
same,inhibition,[3],-32.2% (inactive)
same,nuclei count,[3],102%
same,fluorescence slope,[4],-0.446 (inactive)
same,NADPH fluorescence slope,[5],-2.2e-05 (inactive)
same,slope,[6],0.00315 (inactive)
same,inhibition,[7],10.3% (inactive)
same,inhibition,[8],27.4% (inactive)
COc1ccc(-c2cc3ccc(OCc4nn[nH]n4)cc3oc2=O)cc1,cell count,[1],399
same,inhibition,[1],-17.5% (inactive)
same,inhibition of aggregation,[2],5.4% (inactive)
same,nuclei count,[2],81.6%
same,inhibition,[3],-24.5% (inactive)
same,nuclei count,[3],84.5%
same,fluorescence slope,[4],-0.00551 (active)
same,NADPH fluorescence slope,[5],1.1e-06 (inactive)
same,slope,[6],0.00437 (inactive)
same,inhibition,[7],8.69% (inactive)
same,inhibition,[8],-13% (inactive)
Cc1nc2cc(-n3ccc(=O)cc3)ccc2n1-c1ccccc1,cell count,[1],352
same,inhibition,[1],-2.1% (inactive)
same,inhibition of aggregation,[2],1.3% (inactive)
same,nuclei count,[2],98.4%
same,inhibition,[3],-286% (inactive)
same,nuclei count,[3],113%
same,fluorescence slope,[4],-0.407 (inactive)
same,NADPH fluorescence slope,[5],-3.5e-05 (inactive)
same,slope,[6],0.00591 (inactive)
same,inhibition,[7],19.8% (inactive)
same,inhibition,[8],99% (active)
CCOC(=O)N1CCN(C(=O)c2ccc3nc4ccsc4c(=O)n3c2)CC1,cell count,[1],542
same,inhibition,[1],9.1% (inactive)
same,inhibition of aggregation,[2],-30.4% (inactive)
same,nuclei count,[2],65.4%
same,inhibition,[3],12.9% (inactive)
same,nuclei count,[3],95.5%
same,fluorescence slope,[4],-0.324 (inactive)
same,NADPH fluorescence slope,[5],-1.8e-05 (inactive)
same,slope,[6],0.00717 (inactive)
same,inhibition,[7],14.6% (inactive)
same,inhibition,[8],44.2% (inactive)
